Sfp inh: inhibitors of Bacillus subtilis Sfp phosphopantetheinyl transferase | 310,000 tested, 3.5% active | Potency, µM, for the others: largest response in the series, negative = inhibition, actives largely listed as inhibitors | AID 1490 | Biochemical Sfp PPTase activity, qHTS;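 also: the enzyme is Sfp with the accession as filed and its product quenches rhodamine fluorescence; 0% = enzyme reaction without inhibitor and -100% = no enzyme wells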
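With Hepes-Na pH 7.6 buffer containing 10 mM MgCl2, Sfp (15 nM) modified BHQ-2-YbbR (12.5 uM) using rhodamine-CoA (5 uM). Two reads 30 minutes apart at 525/598 nm yielded each well's rate.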
JMJD2A Tudor inh: blocks the human JMJD2A Tudor domain | O75164 | AID 504339 | Potency, µM (highest dose often 114 µM), without a hit: at the highest dose activity change, negative = inhibition, most hits filed as inhibitors | AlphaScreen JMJD2A-Tudor / H3K4me3 peptide binding | 390,000 tested, 4.4% active; also: % is scaled to controls: 0 for no effect and ±100 for the full control effect; nearly all actives have a fitted effect of over 50% in size
Target sequence (O75164 whole entry, looked up, the tested form may be a part): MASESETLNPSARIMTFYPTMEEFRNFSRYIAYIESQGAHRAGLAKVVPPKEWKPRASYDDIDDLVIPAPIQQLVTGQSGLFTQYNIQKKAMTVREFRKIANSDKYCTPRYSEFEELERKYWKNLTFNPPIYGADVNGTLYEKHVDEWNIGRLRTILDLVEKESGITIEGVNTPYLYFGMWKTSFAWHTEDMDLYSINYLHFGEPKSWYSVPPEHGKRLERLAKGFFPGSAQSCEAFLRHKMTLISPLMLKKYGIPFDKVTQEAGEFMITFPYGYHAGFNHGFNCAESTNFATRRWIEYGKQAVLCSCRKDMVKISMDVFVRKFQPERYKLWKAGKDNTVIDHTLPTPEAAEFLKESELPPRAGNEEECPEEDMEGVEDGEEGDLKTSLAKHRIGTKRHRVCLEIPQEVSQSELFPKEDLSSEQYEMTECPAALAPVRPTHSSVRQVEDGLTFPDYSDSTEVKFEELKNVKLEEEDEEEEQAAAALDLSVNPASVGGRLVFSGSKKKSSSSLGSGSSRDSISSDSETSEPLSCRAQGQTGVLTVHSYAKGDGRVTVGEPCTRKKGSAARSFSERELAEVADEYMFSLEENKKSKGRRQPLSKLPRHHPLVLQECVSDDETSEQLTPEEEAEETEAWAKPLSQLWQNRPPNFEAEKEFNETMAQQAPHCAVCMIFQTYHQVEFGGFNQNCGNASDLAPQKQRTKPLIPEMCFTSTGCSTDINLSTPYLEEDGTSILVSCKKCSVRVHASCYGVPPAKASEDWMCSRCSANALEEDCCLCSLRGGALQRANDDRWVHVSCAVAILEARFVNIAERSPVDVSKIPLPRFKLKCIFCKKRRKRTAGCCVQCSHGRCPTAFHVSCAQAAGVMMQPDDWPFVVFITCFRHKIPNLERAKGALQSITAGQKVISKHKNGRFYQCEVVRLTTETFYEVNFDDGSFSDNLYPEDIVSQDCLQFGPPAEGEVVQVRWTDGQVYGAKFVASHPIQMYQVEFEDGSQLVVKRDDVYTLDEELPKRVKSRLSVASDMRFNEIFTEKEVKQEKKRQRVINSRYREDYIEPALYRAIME
G9a inh: inhibitors of human histone lysine methyltransferase G9a | Q96KQ7 | AID 504332 | 350,000 tested, 8.8% active | G9a H3K9 monomethylation, AlphaScreen, 2 h | Potency, µM (doses to about 102 µM), inactives show top-dose activity, negative = inhibition, usual class: inhibitors; also: % is scaled to controls: 0 for no effect and ±100 for the full control effect; nearly all actives have a fitted effect of over 75% in size
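G9a (20 nM) was preincubated 15 min with compound, then reacted 2 h at room temperature with 500 nM biotin-H3K9 peptide and 20 µM SAM. Monomethyl-H3K9 detected by AlphaScreen using anti-H3K9me1 antibody.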
HP1b binding inh: blocks HP1-beta chromodomain binding to methylated histone tails; P83916; Potency, µM (series often up to 114 µM), for the others: at the highest dose activity change, negative = inhibition, actives largely listed as inhibitors; 390,000 tested, 0.56% active; AlphaScreen HP1-beta / biotin-H3K9me3 peptide binding; also: nearly all actives have a fitted effect of over 70% in size
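Compound inhibition of the preformed complex between 50 nM HP1-beta and 50 nM biotinylated H3K9me3 peptide was read by AlphaScreen. Buffer was PBS pH 7.4 with 0.01% Tween-20. Incubations ran 30 min at room temperature, with 10 ug/mL donor/acceptor beads.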
BAZ2B block: BAZ2B (human) inhibition; AlphaScreen BAZ2B-H3K14Ac peptide displacement; Potency, µM (series often up to 114 µM), inactives show top-dose activity change, negative = inhibition, hits mostly inhibitors; 360,000 tested, 4.4% active; also: % is scaled to controls: 0 for no effect and ±100 for the full control effect; nearly all actives have a fitted effect of over 60% in size
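AlphaScreen displacement: compounds (up to 110uM) incubated 30 min at room temperature with a preformed 50 nM BAZ2B/50 nM biotinylated H3K14Ac peptide complex in PBS pH 7.4 with Tween-20. Donor and acceptor beads at 10 ug/mL final added, 20 min light-protected before reading.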
PLK1 PBD inh: blocks phosphopeptide binding to human PLK1 polo-box domain; Plk1 PBD binding of FITC phosphopeptide, fluorescence polarization; AID 720504; P53350; 360,000 tested, 2.8% active; Potency, µM, for the others: max response, negative = inhibition, actives largely listed as inhibitors; also: series mostly up to about 57 µM; % is scaled to controls: 0 for no effect and ±100 for the full control effect; nearly all actives have a fitted effect of over 65% in size
* hit, by the source's call; ? = inconclusive; . = no result shown; ! = not active in a repeat; [ ] = remark or other dose. In the library only some 12% were active in any assay of this set; here they are far more common. Calls follow the shape of the dose curve; as a rule, active = well fitted curve in the direction sought with a large enough effect; inconclusive = small, poorly fitted or top-dose-only effect, or another doubt; inactive = no such curve, though single readings can be large; an effect the other way counts as inactive or inconclusive. Potency is read from the fitted curve at half-maximal effect.

SMILES | Sfp inh | JMJD2A Tudor inh | G9a inh | HP1b binding inh | BAZ2B block | PLK1 PBD inh
Cc1ccc(C(=O)Nc2cccc(C(F)(F)F)c2)cc1NC(=O)c1c[nH]c2cc(C(F)(F)F)ccc2c1=O | . | -9.3% | . | 47.3% | . | -3.4%
COc1ccc(CN(C)CC(=O)Nc2cccc3ccccc23)cc1F | 2.0% | -0.7% | 17.7% | 28.6% | 1.4% | -1.1%
O=C(CCCc1ccccc1)c1ccc2c(c1)OCCO2 | -17.4% | 204.9% | 158.9%[59 µM] | 373.3% | 221.6% | 2.0%
Cc1ccccc1Nc1c(-c2cccnc2)nc2cccc(C)n12 | 8.1% | -27.4% | -28.5% | 29.9% | ? | -3.5%
Cc1ccc(C(=O)NCCc2csc(-c3cccc(F)c3)n2)cc1C | . | -8.9% | 19.3%[59 µM] | 14.1%[57 µM] | -4.1% | .
OC(COc1ccc(CNCCc2ccc(C(F)(F)F)cc2)cc1)CN1CCCCC1 (stereo not given) | 14.3% | -17.3% | ? | 23.6% | -8.0% | -4.8%
O=C(Nc1cccnc1)c1ccccc1O | 16.3% | -8.1% | 5.9%[59 µM] | 36.9% | -30.1% | -4.4%
C#CCOCCOCCOCCNc1nc(N2CCN(C(=O)[C@H](C(C)C)n3cc(CCO)nn3)CC2)nc(N2CCN(C(=O)[C@H](CCCCN)n3cc(CCCC)nn3)CC2)n1 | -2.5% | -35.2% | 28.2µM* | 25.0% | ? | -0.2%
CC(=O)N1CCc2c(sc(NC(=O)Cc3ccc(C)cc3C)c2C#N)C1 | 18.9% | ? | 11.6% | 14.0% | -17.7% | 26.7µM*
COc1ccc(NC(=O)NCc2ccco2)c(OC)c1 | 5.8% | -33.3% | ? | 7.4% | -8.5% | 11.9µM*
CC(C)C(=O)Nc1ccc2nn(-c3ccc(F)cc3)nc2c1 | 0.1% | -6.1% | ? | 36.8% | 6.4% | -5.7%
COC(=O)c1ccc(NS(=O)(=O)c2ccc(Cl)cc2)o1 | 14.6% | -12.0%[11.4 µM] | 50.1µM* | -5.8% | ? | -20.4%
CC1Cc2cc(S(=O)(=O)CCC(=O)Nc3ccc(F)cc3)ccc2N1C(=O)C1CC1 (stereo not given) | . | -10.3% | ? | 34.0% | -14.5% | .
O=[N+]([O-])c1ccc2[nH]c(=S)sc2c1 | . | 50.1µM* | . | ? | . | 0.0%
Cc1cccc(/N=C2/NC(=O)C(Cc3ccccc3)S2)n1 (stereo not given) | 13.3% | -13.2%[11.4 µM] | 20.0% | 11.7% | -12.2% | 29.9µM*
Cc1ccc(C2C3=C(CC(C)(C)CC3=O)Nc3[nH]c(=S)[nH]c(=O)c32)cc1 (stereo not given) | 14.1µM* | 89.1µM* | ? | 28.7% | ? | -21.8%
CCc1ccc(C(C)NC(=O)c2ccc(F)cc2)cc1 (stereo not given) | -5.3% | 12.1% | 14.8% | 51.1% | -5.0% | 1.1%
CC(=O)c1cccc(NC(=O)c2cc(-c3ccco3)nc3ccccc23)c1 | -10.0% | -25.4% | 50.1µM* | -2.3% | -18.0% | -29.9%
CCCc1nc2c(s1)CCc1onc(-c3ccc(Cl)cc3)c1-2 | . | 16.6% | -4.8%[2.33 µM] | 67.3% | 23.7% | -10.3%
COc1ccccc1S(=O)(=O)Cc1ccc(C(=O)NCCN2CCCCCC2)o1 | 1.5% | -26.1% | 50.1µM* | 53.1% | 5.6% | ?
O=C(CN1C(=O)C2C3C=CC(C3)C2C1=O)OCC(=O)c1ccc([N+](=O)[O-])cc1 (stereo not given) | ? | -12.7% | 39.8µM* | 8.7% | 1.9% | -4.5%
COc1ccccc1CN1CCC2(CC1)CCN(S(C)(=O)=O)CC2 | 16.1% | . | -2.2%[12.7 µM] | . | . | .
Cc1c(C)n(Cc2ccccc2)c2ccc(C(=O)NCCc3ccccc3Cl)cc12 | . | ? | -24.5%[59 µM] | 19.4% | -15.1% | .
Cc1ccc(C)c(NC(=O)CSc2ncc3c(n2)-c2cc(Cl)ccc2N(Cc2ccccc2F)S3(=O)=O)c1 | . | 14.3% | 0.5%[59 µM] | 18.7% | -0.3% | .
COc1ccc(S(=O)(=O)Nc2cc3c(cc2NCc2ccccc2)n(C)c(=O)n3C)cc1OC | . | ? | 12.6µM* | -11.1% | 50.1µM* | .
SMILES | Sfp inh | JMJD2A Tudor inh | G9a inh | HP1b binding inh | BAZ2B block | PLK1 PBD inh
O=C(Nc1cccc(NC(=O)c2ccccc2)n1)c1ccccc1 | -6.4% | -8.3% | 3.0% | 45.2% | -25.4% | -4.3%
NNc1nc2sc3c(c2c(=O)n1Cc1ccccc1)CCC3 | 31.6µM* | -31.7% | ? | -17.7% | -22.5% | -10.1%
C=C(C)[C@@H]1C2=CC(C(=O)OC)=C(C[C@@H](C(=C)C)[C@H]3O[C@H]3C3=C[C@H]1OC3=O)O2 | . | -4.8% | . | 55.8% | . | .
COc1cc2c(cc1OC)C(COc1ccccc1OC)N(C(C)=O)CC2 (stereo not given) | 0.1% | -6.0% | 1.3% | 29.4% | 7.6% | -2.6%
Cc1cc(C)cc(NC(=O)C2CCCN2S(=O)(=O)c2ccc3nc(-c4ccccc4)[nH]c3c2)c1 (stereo not given) | . | ? | ? | 6.8% | 79.4µM* | .
O=C(C#Cc1ccccc1)c1ccc([N+](=O)[O-])cc1 | -5.4% | -34.9% | 10µM* | -2.2% | ? | 0.474µM*
OC[C@H]1O[C@@H](c2nc(-c3cccc4ccccc34)no2)[C@H](O)[C@@H]1O | . | . | . | . | . | -10.5%
CC(NC1=CC(=O)c2cccnc2C1=O)C(O)c1ccccc1 (stereo not given) | . | 56.2µM* | . | -17.5% | . | ?
CN=C1NN=C(c2cc(C)n(-c3ccc(Cl)cc3)c2C)CS1 | 35.5µM* | ? | 31.6µM* | -15.2% | . | -28.6%
Cc1cc(Br)ccc1NC(=O)CN1C(=S)NC(C)(C)CC1C (stereo not given) | ? | 2.2% | 31.6µM* | -18.1% | -12.9% | -10.0%
Cc1nnc(SCC(=O)Nc2ccc(N3CCOCC3)cc2)o1 | 4.5% | -25.9% | 50.1µM* | 17.1% | 11.8% | -4.9%
CCOC(=O)C1=CCN(S(=O)(=O)c2ccc(C)cc2)[C@H]1c1ccccc1Cl | . | . | . | . | . | -0.1%
CCN(CC)CCNC(=O)c1ccc(NC(=O)c2ccc(S(=O)(=O)N(C)c3ccccc3OC)cc2)cc1 | . | -25.6% | . | -7.1% | . | -1.5%
Cc1ccc(-c2nc3s/c(=C\c4ccco4)c(=O)n3n2)cc1 | 2.5% | 50.1µM* | 50.1µM* | -14.2% | 50.1µM* | -9.4%
CCOC(=O)N1CCN(C(=S)NC(=O)c2ccc(Br)cc2)CC1 | 7.7% | -21.0% | 50.1µM* | 12.6% | -17.6% | -5.2%
COc1ccc(/C=N/NC(=O)C2c3ccccc3-c3ccccc32)cc1 | 5.6% | -18.7% | 44.7µM* | 29.1% | -4.4% | -11.2%
Cc1ccc(-c2ccc(OCC(=O)N3CCOCC3)cc2)cc1 | -20.9% | 2.2% | -7.0%[12.7 µM] | 4.7% | 6.7% | -9.6%
O=C(CCN1C(=O)/C(=C/c2ccc(Cl)cc2)SC1=S)Nc1ccc(C(=O)O)cc1 | -4.0% | ? | ? | 70.8µM* | -15.6% | 29.9µM*
CCN(CC)C(=O)c1sc2c(c1C)c(=O)n(-c1ccccc1)c(=O)n2Cc1c(C)cc(C)cc1C | . | -25.3% | 7.8%[59 µM] | 15.5% | -13.3% | .
CCCN(CCC)C(=O)c1ccc2c(=O)n(Cc3ccco3)c(=S)[nH]c2c1 | 12.6µM* | -36.0% | ? | 0.8% | -35.1% | -8.5%
CCOC(=O)C1CCCN(C(=O)c2ccc(S(=O)(=O)Nc3ccccc3OC)cc2)C1 (stereo not given) | . | -24.8% | 21.1%[12.7 µM] | 24.0% | -5.1% | -15.1%
OC(CN1CCNCC1)Cn1ccc2ccccc21 (stereo not given) | 2.9% | . | 4.3% | . | ? | .
